Several values for one entry are separate records, joined by “and”; a condition that tells them apart may be missing. Equal entries are not always repeated. Records with an inconclusive call do not appear. Activity calls are given as the source filed them. How the source made its calls: active means hit-call score of the fitted dose curve at least 0.9, where 1 is the maximum; inconclusive means response in the unintended direction; inactive means score below 0.9.

Sequence of Estrogen receptor (Homo sapiens) (P03372 whole entry, looked up): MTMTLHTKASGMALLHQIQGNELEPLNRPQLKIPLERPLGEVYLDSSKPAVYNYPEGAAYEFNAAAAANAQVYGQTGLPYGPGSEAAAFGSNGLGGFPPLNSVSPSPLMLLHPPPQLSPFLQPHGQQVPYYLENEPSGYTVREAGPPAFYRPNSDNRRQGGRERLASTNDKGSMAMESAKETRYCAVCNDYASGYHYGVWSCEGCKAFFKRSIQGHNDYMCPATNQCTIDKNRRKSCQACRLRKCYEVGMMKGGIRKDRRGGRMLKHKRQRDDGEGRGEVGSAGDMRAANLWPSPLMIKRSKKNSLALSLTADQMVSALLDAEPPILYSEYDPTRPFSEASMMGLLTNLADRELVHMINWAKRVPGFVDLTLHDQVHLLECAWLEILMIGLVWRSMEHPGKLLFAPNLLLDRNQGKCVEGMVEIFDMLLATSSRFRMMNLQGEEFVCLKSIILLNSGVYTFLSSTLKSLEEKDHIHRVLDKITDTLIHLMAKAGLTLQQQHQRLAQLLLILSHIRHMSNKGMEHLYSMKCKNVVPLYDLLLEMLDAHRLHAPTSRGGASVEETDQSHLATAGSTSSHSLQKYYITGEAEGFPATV

For the assay, the target named is Estrogen receptor (Homo sapiens) (UniProt P03372). Briefly: ATG_hERa_XSP2: Attagene TRANS-FACTORIAL Multi-Species (XSP2) HepG2 Assay for human Estrogen Receptor (ERa) (AID 2283827). Here is the method:
ATG_XSP2_multi-species_TRANS is a cell-based, multiplexed assay created by modifying the existing Attagene TRANS-FACTORIAL system to include a panel of nuclear receptors from some or all the following species: human (Homo sapiens), mouse (Mus musculus), frog (Xenopus laevis), zebrafish (Danio rerio), chicken (Gallus gallus), and turtle (Chrysemys picta). The ECOTOX-FACTORIAL format uses HepG2, a human liver cell line, with measurements taken at 24 hours after chemical dosing in a 24-well plate. Xsp2 included 3 nM 6-alpha-fluorotestosterone and 1.5 nM norgestrel to stimulate the androgen receptor.ATG_hERa_XSP2 is one of 29 assay components measured or calculated from the ATG_XSP2_multi-species_TRANS assay. It is designed to make measurements of mRNA induction, a form of inducible reporter, as detected with fluorescence intensity signals by Reverse transcription polymerase chain reaction (RT-PCR) and Capillary electrophoresis technology.The assay endpoint ATG_hERa_XSP2 was analyzed in the positive analysis fitting direction relative to DMSO as the negative control and baseline of activity. Using a type of inducible reporter, measures of mRNA for gain-of-signal activity can be used to understand the reporter gene at the transcription factor-level as they relate to the gene ER. Furthermore, this assay endpoint can be referred to as a primary readout, because this assay has produced multiple assay endpoints where this one serves a reporter gene function. To generalize the intended target to other relatable targets, this assay endpoint is annotated to the nuclear receptor intended target family, where the subfamily is steroidal.
Human liver HepG2 cells are transiently transfected with multiple reporter transcription units (MRTUs) in 6-well plates using FuGene 6 reagent (Roche; 3 ml FuGene/1 mg DNA). The MRTU constructs are regulated by a cis-regulating element (promoter). […] A major difference between the CIS and TRANS system is that in CIS activities of endogenous TFs are measured, whereas the TRANS assay evaluates changes in activities of exogenous, chimeric NR-Gal4 proteins. […] At the end of 24 hour incubation, total RNA was isolated using TriZol reagent (Invitrogen). The isolated RNA is then reverse-transcribed using oligo(dT) primer and Mo-MLV reverse transcriptase (Invitrogen) with DNAse I (Ambion) treatment for 30 min. The one-tenth of the produced cDNA was amplified by PCR using Taq DNA polymerase (Invitrogen) and two reporter sequence-specific primers. The PCR products were fluorescently labeled by primer extension with 6-arboxyfluorescein (6-FAM) 5'-labeled reporter sequence-specific primer (2 min at 95 C, 20 s at 68 C and 10 min at 72 C) and these products were digested with 5U of HpaI (New England Biolabs) for 2h at 37 C. The fragments were purified using Qiaquick PCR columns (Qiagen), analyzed on an ABI 3130xL genetic analyzer (Applied Biosystems) with peak positions identified by using a set of X-rhodamine (ROX)-labeled MapMarker1000 molecular weight standards (BioVentures). The raw capillary electrophoresis data was processed using Attagraph software (Attagene).
With `O=C(c1ccc(O)cc1O)c1ccc(O)cc1O`, the AC50 (usually the concentration giving half of the maximal activity seen) is 3.02 µM (active).

For `CC(=O)S[C@@H]1CC2=CC(=O)CC[C@]2(C)[C@H]2CC[C@@]3(C)[C@@H](CC[C@@]34CCC(=O)O4)[C@H]12`, the compound was called inactive.

Turning to `CCCCC(CC)CN1C(=O)C2C3C=CC(C3)C2C1=O` (stereo not given), the AC50 is 2.56 µM (active).

As to `CSC(=O)c1cccc2nnsc12`, the result was inactive.

Take `C#C[C@]1(O)CC[C@H]2[C@@H]3CCC4=CC(=O)CC[C@@H]4[C@H]3CC[C@@]21CC`: the AC50 is 114 nM (active) and 35.2 nM (active).

As for `CC1(C)C(C=C(Cl)Cl)C1C(=O)OCc1cccc(Oc2ccccc2)c1` (stereo not given), the AC50 is 7.48 µM (active).

For the compound `CN(C)C(=O)Nc1ccc(Cl)c(Cl)c1`, the AC50 is 47.1 µM (active) and 48.1 µM (active).

Take `CCN(Cc1c(F)cccc1Cl)c1c([N+](=O)[O-])cc(C(F)(F)F)cc1[N+](=O)[O-]`: the AC50 was 1.49 µM (active) and 1.53 µM (active).

Take `N[C@@H](Cc1cc(I)c(Oc2ccc(O)c(I)c2)c(I)c1)C(=O)O`: the AC50 was 351 nM (active) and 1.72 µM (active).

In the case of `CC(C)CCCCCCc1ccc(O)cc1`, the AC50 was 0.768 µM (active).

Values taken from PubChem BioAssay (EPA / NIEHS).
